Assay results: PubChem BioAssay (EPA / NIEHS)
Results filed as inconclusive are left out. The source made the active and inactive calls. The calls were made as follows: active = hit-call score of the fitted dose curve at least 0.9, where 1 is the maximum; inconclusive = response in the unintended direction; inactive = score below 0.9.

Legend:
[1] = target: human Peroxisome Proliferator-activated Receptor alpha (PPARa), PPARA (gene 5465) (UniProt Q07869); experiment: ATG_PPARa_TRANS: Attagene TRANS-FACTORIAL HepG2 Assay for human Peroxisome Proliferator-activated Receptor alpha (PPARa) (AID 2283001);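 as to AC50: potency for gain of reporter signal over DMSO so agonist or activator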
human Peroxisome Proliferator-activated Receptor alpha (PPARa), PPARA (gene 5465), sequence (Q07869 whole entry, looked up, the tested form may be a part): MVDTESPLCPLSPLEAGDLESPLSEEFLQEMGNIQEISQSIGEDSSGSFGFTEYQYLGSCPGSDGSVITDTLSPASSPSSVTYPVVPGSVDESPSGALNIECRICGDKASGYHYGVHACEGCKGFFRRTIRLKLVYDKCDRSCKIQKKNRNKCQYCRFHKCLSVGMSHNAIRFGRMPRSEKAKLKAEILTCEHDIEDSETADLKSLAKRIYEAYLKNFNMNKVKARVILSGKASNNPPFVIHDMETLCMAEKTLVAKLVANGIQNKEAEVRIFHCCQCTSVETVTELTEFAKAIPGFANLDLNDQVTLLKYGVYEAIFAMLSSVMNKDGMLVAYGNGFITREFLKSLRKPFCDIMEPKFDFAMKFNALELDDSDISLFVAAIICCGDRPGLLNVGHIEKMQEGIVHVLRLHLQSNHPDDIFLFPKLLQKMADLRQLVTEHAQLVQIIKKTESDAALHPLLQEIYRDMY
Outline: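 Reporter transcripts from GAL4-UAS units in transfected HepG2 were quantified 24 h after dosing. Detection used reverse transcription, PCR, fluorescent primer extension and capillary electrophoresis, with DMSO as baseline.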

[2] = target: human Peroxisome Proliferator-activated Receptor delta (PPARd), PPARD (gene 5467) (UniProt Q03181); experiment: ATG_PPARd_TRANS: Attagene TRANS-FACTORIAL HepG2 Assay for human Peroxisome Proliferator-activated Receptor delta (PPARd) (AID 2283002)
Outline: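 Read-out is induced reporter mRNA, quantified by RT-PCR with fluorescent labelling and capillary electrophoresis after 24 h dosing. Cells are HepG2 transiently carrying multiple GAL4-UAS reporter units driven by exogenous NR-GAL4 chimeras; DMSO serves as baseline.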

[3] = target: human RAR-related Orphan Receptor beta (RORb), RORB (gene 6096) (UniProt Q92753); experiment: ATG_RORb_TRANS: Attagene TRANS-FACTORIAL HepG2 Assay for human RAR-related Orphan Receptor beta (RORb) (AID 2283010)
human RAR-related Orphan Receptor beta (RORb), RORB (gene 6096), sequence (Q92753 whole entry, looked up, the tested form may be a part): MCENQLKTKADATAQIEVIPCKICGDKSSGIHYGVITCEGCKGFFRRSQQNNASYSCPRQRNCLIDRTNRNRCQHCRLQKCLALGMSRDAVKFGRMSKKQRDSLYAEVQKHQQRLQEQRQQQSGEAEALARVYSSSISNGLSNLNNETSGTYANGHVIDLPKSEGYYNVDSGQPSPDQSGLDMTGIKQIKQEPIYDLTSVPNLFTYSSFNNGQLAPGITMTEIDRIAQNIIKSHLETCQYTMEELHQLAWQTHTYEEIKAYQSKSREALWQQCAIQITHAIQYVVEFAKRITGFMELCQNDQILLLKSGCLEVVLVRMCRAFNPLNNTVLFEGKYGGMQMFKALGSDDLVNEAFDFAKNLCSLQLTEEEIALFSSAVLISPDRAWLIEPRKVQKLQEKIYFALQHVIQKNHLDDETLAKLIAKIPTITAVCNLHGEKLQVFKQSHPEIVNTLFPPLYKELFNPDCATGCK
Outline: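 In this TRANS-format test, human HepG2 cells express chimeric NR-Gal4 fusion proteins driving GAL4-UAS reporters. After 24 h dosing, reporter transcripts are measured by fluorescent RT-PCR/capillary electrophoresis, with DMSO as negative control.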

[4] = target: human Retinoid X Receptor beta (RXRb), RXRB (gene 6257) (UniProt P28702); experiment: ATG_RXRb_TRANS: Attagene TRANS-FACTORIAL HepG2 Assay for human Retinoid X Receptor beta (RXRb) (AID 2283013)
human Retinoid X Receptor beta (RXRb), RXRB (gene 6257), sequence (P28702 whole entry, looked up): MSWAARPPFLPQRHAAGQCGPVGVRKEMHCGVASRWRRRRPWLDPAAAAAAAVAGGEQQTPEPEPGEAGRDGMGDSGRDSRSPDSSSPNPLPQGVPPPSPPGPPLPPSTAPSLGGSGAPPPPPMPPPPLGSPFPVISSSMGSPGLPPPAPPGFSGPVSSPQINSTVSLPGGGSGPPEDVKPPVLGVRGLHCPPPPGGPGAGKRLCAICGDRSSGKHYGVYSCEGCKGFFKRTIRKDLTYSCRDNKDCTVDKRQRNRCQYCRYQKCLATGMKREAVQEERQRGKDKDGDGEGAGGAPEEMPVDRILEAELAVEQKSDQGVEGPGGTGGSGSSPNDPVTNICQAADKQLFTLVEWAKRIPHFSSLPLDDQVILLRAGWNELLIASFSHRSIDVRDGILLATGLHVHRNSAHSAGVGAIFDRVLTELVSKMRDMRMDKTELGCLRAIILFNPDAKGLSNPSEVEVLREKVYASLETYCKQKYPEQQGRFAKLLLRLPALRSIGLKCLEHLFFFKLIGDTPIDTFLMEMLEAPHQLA
Outline: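 Multiplexed TRANS reporter assay in HepG2; 24 h dosing; reporter mRNA by RT-PCR/CE fluorescence; gain-of-signal relative to DMSO.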

[5] = target: Nuclear receptor subfamily 1 group I member 2 (Homo sapiens) (UniProt O75469); experiment: ATG_PXR_TRANS: Attagene TRANS-FACTORIAL HepG2 Assay for human Pregnane X Receptor (PXR) (AID 2283008)
Nuclear receptor subfamily 1 group I member 2 (Homo sapiens), sequence (O75469 whole entry, looked up, the tested form may be a part): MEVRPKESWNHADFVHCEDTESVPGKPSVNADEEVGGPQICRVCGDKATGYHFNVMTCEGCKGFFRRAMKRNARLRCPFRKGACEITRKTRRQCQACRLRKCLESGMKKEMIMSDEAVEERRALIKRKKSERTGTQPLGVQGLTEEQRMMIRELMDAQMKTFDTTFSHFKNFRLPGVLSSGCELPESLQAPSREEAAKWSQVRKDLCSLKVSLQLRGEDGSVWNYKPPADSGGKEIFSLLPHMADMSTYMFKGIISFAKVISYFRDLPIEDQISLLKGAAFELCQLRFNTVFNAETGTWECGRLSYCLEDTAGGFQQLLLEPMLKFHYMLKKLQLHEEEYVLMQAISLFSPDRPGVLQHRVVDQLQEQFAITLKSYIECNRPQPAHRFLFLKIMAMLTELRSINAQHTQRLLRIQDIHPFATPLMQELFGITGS
Outline: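 Fluorescence intensity of FAM-labelled, HpaI-digested reporter amplicons, separated by capillary electrophoresis, quantifies induction. HepG2 cells with PXR-Gal4 trans-reporter system were exposed 24 h; DMSO defines baseline.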

[6] = target: human Retinoic Acid Receptor gamma (RARg), RARG (gene 5916) (UniProt P13631); experiment: ATG_RARg_TRANS: Attagene TRANS-FACTORIAL HepG2 Assay for human Retinoic Acid Receptor gamma (RARg) (AID 2283009)
human Retinoic Acid Receptor gamma (RARg), RARG (gene 5916), sequence (P13631 whole entry, looked up, the tested form may be a part): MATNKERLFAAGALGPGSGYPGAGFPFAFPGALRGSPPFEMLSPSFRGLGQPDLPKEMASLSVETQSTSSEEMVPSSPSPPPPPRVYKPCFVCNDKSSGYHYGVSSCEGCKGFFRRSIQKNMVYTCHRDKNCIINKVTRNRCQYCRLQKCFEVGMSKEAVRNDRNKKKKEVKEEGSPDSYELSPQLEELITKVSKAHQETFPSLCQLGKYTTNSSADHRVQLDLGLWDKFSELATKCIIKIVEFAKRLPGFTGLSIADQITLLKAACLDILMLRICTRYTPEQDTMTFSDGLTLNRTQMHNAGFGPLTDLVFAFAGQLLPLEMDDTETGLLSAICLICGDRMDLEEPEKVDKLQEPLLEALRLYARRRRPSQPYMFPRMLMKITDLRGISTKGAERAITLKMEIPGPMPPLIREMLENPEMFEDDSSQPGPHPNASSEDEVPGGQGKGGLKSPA
Outline: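 HepG2, RARg-GAL4 TRANS system, 24 h exposure; reporter mRNA by RT-PCR + CE fluorescence; increase over DMSO.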

[7] = target: human RAR-related Orphan Receptor gamma (RORg), RORC (gene 6097) (UniProt P51449); experiment: ATG_RORg_TRANS: Attagene TRANS-FACTORIAL HepG2 Assay for human RAR-related Orphan Receptor gamma (RORg) (AID 2283011)
human RAR-related Orphan Receptor gamma (RORg), RORC (gene 6097), sequence (P51449 whole entry, looked up, the tested form may be a part): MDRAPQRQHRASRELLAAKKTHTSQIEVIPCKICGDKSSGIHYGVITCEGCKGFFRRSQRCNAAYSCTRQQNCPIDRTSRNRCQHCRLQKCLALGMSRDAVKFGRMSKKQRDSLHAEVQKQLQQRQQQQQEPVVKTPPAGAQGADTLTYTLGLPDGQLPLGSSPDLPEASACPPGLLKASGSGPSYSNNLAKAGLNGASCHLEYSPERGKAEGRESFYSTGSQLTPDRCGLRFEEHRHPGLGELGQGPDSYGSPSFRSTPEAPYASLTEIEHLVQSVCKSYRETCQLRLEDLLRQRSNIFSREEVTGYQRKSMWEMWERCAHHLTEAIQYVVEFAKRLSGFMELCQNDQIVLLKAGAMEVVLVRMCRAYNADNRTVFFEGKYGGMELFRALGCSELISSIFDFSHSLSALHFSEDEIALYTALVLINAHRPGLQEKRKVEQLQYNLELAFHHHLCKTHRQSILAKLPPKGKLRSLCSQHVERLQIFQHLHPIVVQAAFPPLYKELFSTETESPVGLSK
Outline: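 HepG2 cells transiently transfected with GAL4-UAS reporter units and chimeric RORg-Gal4 construct; after 24 h chemical exposure, reporter mRNA measured by RT-PCR with fluorescent capillary electrophoresis, gain of signal fitted against DMSO.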

[8] = target: Retinoic acid receptor RXR-alpha (Homo sapiens) (UniProt P19793); experiment: ATG_RXRa_TRANS: Attagene TRANS-FACTORIAL HepG2 Assay for human Retinoid X Receptor alpha (RXRa) (AID 2283012)
Retinoic acid receptor RXR-alpha (Homo sapiens), sequence (P19793 whole entry, looked up, the tested form may be a part): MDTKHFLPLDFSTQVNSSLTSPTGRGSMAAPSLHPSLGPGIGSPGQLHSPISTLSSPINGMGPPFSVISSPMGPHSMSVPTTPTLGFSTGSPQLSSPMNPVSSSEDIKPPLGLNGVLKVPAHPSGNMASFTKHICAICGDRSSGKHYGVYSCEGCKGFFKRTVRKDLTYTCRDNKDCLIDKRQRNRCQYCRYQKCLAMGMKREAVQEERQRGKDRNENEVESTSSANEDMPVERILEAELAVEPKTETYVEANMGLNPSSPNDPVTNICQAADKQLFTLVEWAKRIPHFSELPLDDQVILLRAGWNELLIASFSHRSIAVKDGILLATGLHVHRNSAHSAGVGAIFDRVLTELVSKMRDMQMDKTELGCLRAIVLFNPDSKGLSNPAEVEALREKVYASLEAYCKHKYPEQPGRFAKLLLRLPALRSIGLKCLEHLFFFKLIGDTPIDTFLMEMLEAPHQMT
Outline: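 Cells (HepG2) carried transiently transfected GAL4-responsive reporter units. Following a 24 h chemical incubation, reporter mRNA induction was read via RT-PCR fragment analysis; DMSO served as negative control and baseline.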

[9] = target: Peroxisome proliferator-activated receptor gamma (Homo sapiens) (UniProt P37231); experiment: ATG_PPARg_TRANS: Attagene TRANS-FACTORIAL HepG2 Assay for human Peroxisome Proliferator-activated Receptor-gamma (PPARg) (AID 2283007)
Peroxisome proliferator-activated receptor gamma (Homo sapiens), sequence (P37231 whole entry, looked up): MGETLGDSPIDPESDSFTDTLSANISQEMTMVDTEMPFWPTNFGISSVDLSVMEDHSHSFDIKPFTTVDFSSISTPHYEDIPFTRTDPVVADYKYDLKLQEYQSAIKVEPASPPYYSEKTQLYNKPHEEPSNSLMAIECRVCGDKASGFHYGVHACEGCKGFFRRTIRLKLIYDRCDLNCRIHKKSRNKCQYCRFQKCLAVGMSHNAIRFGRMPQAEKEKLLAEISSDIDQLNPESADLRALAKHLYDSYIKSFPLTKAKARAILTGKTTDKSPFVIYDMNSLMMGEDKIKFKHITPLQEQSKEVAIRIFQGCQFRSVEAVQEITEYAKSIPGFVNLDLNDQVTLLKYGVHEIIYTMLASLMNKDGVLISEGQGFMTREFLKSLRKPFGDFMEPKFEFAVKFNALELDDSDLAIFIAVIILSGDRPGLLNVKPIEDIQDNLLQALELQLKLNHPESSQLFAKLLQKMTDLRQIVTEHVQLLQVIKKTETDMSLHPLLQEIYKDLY
Outline: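 Multiplexed reporter transcription units in HepG2, 24 h dosing, reporter transcripts quantified by fluorescent RT-PCR and capillary electrophoresis. Increase over DMSO scored.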

[10] = target: human Thyroid Receptor alpha (THRa1), THRA (gene 7067) (UniProt P10827); experiment: ATG_THRa1_TRANS: Attagene TRANS-FACTORIAL HepG2 Assay for human Thyroid Receptor alpha (THRa1) (AID 2283014)
Outline: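 HepG2 cells transiently transfected with chimeric NR-Gal4 and GAL4-UAS reporter units, dosed 24 h. Reporter mRNA quantified by RT-PCR, fluorescent labeling, HpaI digestion and capillary electrophoresis; gain-of-signal fit versus DMSO.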

[11] = target: human Retinoic Acid Receptor beta (RARb), RARB (gene 5915) (UniProt P10826); experiment: ATG_RARb_TRANS: Attagene TRANS-FACTORIAL HepG2 Assay for human Retinoic Acid Receptor beta (AID 2283004)
human Retinoic Acid Receptor beta (RARb), RARB (gene 5915), sequence (P10826 whole entry, looked up, the tested form may be a part): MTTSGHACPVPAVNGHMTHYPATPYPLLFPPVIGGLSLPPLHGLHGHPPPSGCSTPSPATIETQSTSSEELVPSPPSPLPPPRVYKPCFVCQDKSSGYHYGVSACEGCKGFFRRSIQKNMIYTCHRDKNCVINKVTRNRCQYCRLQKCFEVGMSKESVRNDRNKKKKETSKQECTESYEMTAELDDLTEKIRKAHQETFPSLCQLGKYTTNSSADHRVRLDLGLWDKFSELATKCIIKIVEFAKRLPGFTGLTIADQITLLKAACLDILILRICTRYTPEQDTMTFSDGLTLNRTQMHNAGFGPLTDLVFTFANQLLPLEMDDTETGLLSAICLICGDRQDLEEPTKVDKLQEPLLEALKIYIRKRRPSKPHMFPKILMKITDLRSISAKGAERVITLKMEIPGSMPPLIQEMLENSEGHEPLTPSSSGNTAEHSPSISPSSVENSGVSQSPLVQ
Outline: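 HepG2 cells were transiently transfected with GAL4-UAS reporter units that report activity of exogenous chimeric NR-Gal4 proteins, then exposed to compound for 24 h. Reporter mRNA was quantified by RT-PCR with capillary electrophoresis fluorescence, as gain of signal over DMSO.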

[12] = target: Retinoic acid receptor alpha (Homo sapiens) (UniProt P10276); experiment: ATG_RARa_TRANS: Attagene TRANS-FACTORIAL HepG2 Assay for human Retinoic Acid Receptor alpha (RARa) (AID 2283005)
Retinoic acid receptor alpha (Homo sapiens), sequence (P10276 whole entry, looked up, the tested form may be a part): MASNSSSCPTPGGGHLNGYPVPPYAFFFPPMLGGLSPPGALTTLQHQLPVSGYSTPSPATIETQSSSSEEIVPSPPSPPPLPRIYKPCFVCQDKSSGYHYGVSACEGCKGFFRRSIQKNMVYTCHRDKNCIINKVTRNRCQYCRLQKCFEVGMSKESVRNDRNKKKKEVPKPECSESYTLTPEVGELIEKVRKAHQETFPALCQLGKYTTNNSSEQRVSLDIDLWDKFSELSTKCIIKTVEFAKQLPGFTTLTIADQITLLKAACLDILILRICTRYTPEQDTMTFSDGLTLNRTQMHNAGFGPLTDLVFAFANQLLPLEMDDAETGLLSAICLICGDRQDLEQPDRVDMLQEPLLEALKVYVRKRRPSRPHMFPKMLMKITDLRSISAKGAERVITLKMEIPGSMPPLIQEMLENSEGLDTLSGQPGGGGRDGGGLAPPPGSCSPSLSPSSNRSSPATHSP
Outline: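 Reporter transcripts, measured by RT-PCR with fluorescent labeling and capillary electrophoresis after 24 h dosing, reflect activity of an exogenous human RARa–GAL4 fusion in transiently transfected HepG2. Fitted for increase relative to DMSO.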

Measured: AC50

CCCCCCCCCCCCCCCCC
inactive: [1] | [2] | [3] | [4]

CCOC(=O)CCC(C)=O
inactive: [1] | [2] | [5]

CN(N=O)C(=O)N[C@@H]1[C@@H](O)[C@H](O)[C@@H](CO)O[C@@H]1O
inactive: [1] | [2] | [5] | [6] | [3] | [7] | [8]

CC(C)CC=C(C=O)c1ccccc1
active: [9] 39.5 µM | [5] 0.891 µM
inactive: [1] | [2]

CCCCCCCC/C=C\CCCCCCCC(=O)OCC(O)CO (configuration not stated)
active: [1] 27.7 µM | [9] 27.3 µM
inactive: [2] | [5] | [10]

Cc1ccc([N+](=O)[O-])c(C)c1
not listed: [6] | [9] | [11] | [12]
inactive: all other assays above

O=C1C=CC(=O)N1c1ccccc1
inactive: [1] | [2] | [11] | [12] | [7] | [8]

CCCCCCCCCCCCCC[P+](CCCC)(CCCC)CCCC
inactive: [1] | [2] | [9] | [5]

CCCCCC/C=C/CCCCCCCC(=O)O
active: [1] 37.6 µM | [8] 100 µM
inactive: [2] | [9] | [6] | [3] | [7]

CN1CN(C)CN(C)C1
inactive: [1] | [11] | [12] | [6] | [7]

CCCCCCCCCCCC(=O)Cl
inactive: [1] | [5] | [6]
active: [2] 125 µM

CC(C)Nc1ccc(NC(C)C)c2c1C(=O)c1ccccc1C2=O
active: [5] 0.16 µM
inactive: [1] | [2] | [11] | [9] | [6] | [8]

CC(C)OC(=O)COc1ccc(Cl)cc1Cl
inactive: [1] | [9] | [5] | [6] | [3]

CCC/C=C/CO
inactive: [1] | [2] | [12] | [5] | [3]

Cc1ccc2c(c1)OCC(=O)CO2
inactive: [1] | [2] | [9] | [5] | [7]

CC(=O)C=O
inactive: [1] | [12] | [5] | [7] | [10]

CC(=O)c1ccccc1N
inactive: [1] | [2] | [5] | [3] | [7] | [8] | [10]

COCCC(=O)OC
inactive: [1] | [2] | [9] | [5] | [7] | [10]

C[Si](C)O[Si](C)C
inactive: [1] | [2] | [11] | [6] | [7]

Oc1ccc(C2(c3ccc(O)c(C4CCCCC4)c3)CCCCC2)cc1C1CCCCC1
active: [5] 0.977 µM
inactive: [1] | [12] | [6] | [10]

CCC(Cc1c(I)cc(I)c(N)c1I)C(=O)O (configuration not stated)
active: [1] 35.9 µM | [9] 29.5 µM
inactive: [2] | [5] | [10]

F[Si-2](F)(F)(F)(F)F
not listed: [3] | [6] | [9] | [12]
inactive: all other assays above

Cc1cc(=O)[nH]c(C(C)C)n1
inactive: [1] | [2] | [5] | [6] | [3] | [7]

CCc1cccc(C)c1N(C(=O)C(=O)O)C(C)COC (configuration not stated)
inactive: [1] | [2] | [5] | [3] | [7] | [4]

CCC(=O)OC(C)c1ccccc1 (configuration not stated)
not listed: [5] | [8] | [10] | [11]
inactive: all other assays above

COc1ccccc1C=O
inactive: [1] | [2] | [3] | [8] | [4] | [10]

CSc1ccc(O)cc1C
not listed: [3] | [8] | [12]
inactive: all other assays above

CC1CCCCC1
inactive: [1] | [12] | [5] | [6] | [7] | [4] | [10]

c1ccc(C[P+](c2ccccc2)(c2ccccc2)c2ccccc2)cc1
active: [10] 18.6 µM
inactive: [1] | [11] | [12] | [9] | [5] | [6]

OCCCCl
inactive: [2] | [11] | [12] | [5] | [10]

CC(C)OC=O
inactive: [1] | [9] | [5] | [3] | [8] | [4]

O=C(c1ccccc1)c1ccc(Cl)cc1
inactive: [2] | [8]
active: [5] 37.1 µM | [4] 68.7 µM

CCN=c1cc2oc3cc(NCC)c(C)cc3c(-c3ccccc3C(=O)OCC)c-2cc1C
inactive: [2] | [11] | [5] | [7] | [8] | [10]

CCc1ccc(C)nc1
inactive: [12] | [9] | [7]

CCCCC(CC)COC(=O)c1ccc(N(C)C)cc1 (configuration not stated)
inactive: [2] | [3] | [8]
active: [9] 30.3 µM | [5] 27.2 µM

CCOC(=O)C1CC(=O)C(=C(O)C2CC2)C(=O)C1 (configuration not stated)
inactive: [2] | [5] | [3]

OCC1CCCO1 (configuration not stated)
inactive: [2] | [11] | [5] | [6] | [4]

CCCC(=O)OCC(COC(=O)CCC)OC(=O)CCC
inactive: [7]
